Test results reported in PubChem BioAssay (NCATS).
Inconclusive results are not listed. Where a call stands in place of a potency, no number is given. Calls of active or inactive are those of the source. Unless noted, calls come from the whole dose curve.

Key:
[1] = qHTS profiling of the MIPE4 collection as inhibitors of Plasmodium falciparum (3D7) proliferation (AID 743344; call rule not given here); conditions: P. falciparum 3D7 in erythrocytes, SYBR Green DNA fluorescence, 72 h; at 28.5 µM unless noted
In short: (§1)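 Erythrocytes infected with P. falciparum (0.3% parasitemia, 2.5% hematocrit) incubated with compounds 72 h at 37 C, 5% CO2. Lysis with saponin/Triton buffer containing SYBR Green I, overnight at room temperature in the dark; DNA fluorescence (485/535 nm) normalised to 0.29 uM artemisinin and DMSO.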

[2] = qHTS profiling of the MIPE4 collection as inhibitors of Plasmodium falciparum (HB3) proliferation (AID 743347; call rule not given here); conditions: P. falciparum HB3 in erythrocytes, SYBR Green DNA, 72 h; at 28.5 µM unless noted
In short: as §1

[3] = qHTS for Inhibitors of the Functional Ribonucleoprotein Complex (vRNP) of Lassa (LASV) Arenavirus: LASV Primary Screen - GLuc reporter signal (AID 1347082; calls by dose curve; tested in HEK293 reporter line; note: nearly all actives have a fitted effect of over 60% in size; note: potency is the fitted concentration of half-maximal effect)
[4] = qHTS for Inhibitors of the Functional Ribonucleoprotein Complex (vRNP) of Lassa (LASV) Arenavirus: Viability assay - alamar blue signal for LASV Primary Screen (AID 1347083; calls by dose curve; tested in HEK293 reporter line; note: nearly all actives have a fitted effect of over 80% in size; note: potency is the fitted concentration of half-maximal effect)
[5] = qHTS for Inhibitors of the Functional Ribonucleoprotein Complex (vRNP) of Lymphocytic Choriomeningitis Arenaviruses (LCMV): Viability assay - alamar blue signal for LCMV Primary Screen (AID 1347085; calls by dose curve; tested in HEK293 reporter line; note: nearly all actives have a fitted effect of over 80% in size; note: potency is the fitted concentration of half-maximal effect)
[6] = molecular target: Nucleoprotein (Lymphocytic choriomeningitis virus (strain Armstrong)) (UniProt P09992); assay: qHTS for Inhibitors of the Functional Ribonucleoprotein Complex (vRNP) of Lymphocytic Choriomeningitis Arenaviruses (LCMV): LCMV Primary Screen - GLuc reporter signal (AID 1347086); note: nearly all actives have a fitted effect of over 70% in size
[7] = Cytotoxicity counterscreen for inhibitors of SARS-CoV-2 cell entry (AID 1645845); note: nearly all actives have a fitted effect of over 50% in size
In short: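 HEK293-ACE2 cells (Expi293F stably expressing human ACE2) seeded overnight, then compound for 1 h plus 48 h at 37C. Viability as ATP content by luminescence; normalized to wells with cells and media-only wells.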

[8] = Primary qHTS to identify inhibitors of SARS-CoV-2 cell entry (AID 1645846); conditions: activity change, negative = inhibition: at 57.1 µM (top of the series) unless noted; note: nearly all actives have a fitted effect of over 45% in size
In short: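 HEK293-ACE2 (Expi293F, stable hACE2), 1500 cells/well, o/n 37C; cpd 23 nL pin, 1 h; MLV-PP w/ SARS-CoV-2-S (Wuhan-Hu-1, Δ19 C-term); 48 h 37C; Bright-Glo luminescence; normalized vs S-PP and bald PP.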

CRL-7250 = normal cell line; assay: qHTS assay to identify novel small-molecules to repurpose for Merkel cell carcinoma treatment (AID 1296009; active = well fitted inhibition curve with a large enough effect; note: nearly all actives have a fitted effect of over 60% in size); conditions: MCC and control cell lines, CellTiter-Glo viability, 72 h; series mostly up to 92 µM
In short: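 Cells were incubated with compound for 72 hr at 37 degree celsius before CellTiter-Glo addition. Luminescence was normalized with no-cell wells as full cytotoxicity and DMSO as baseline.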

[9] = Confirmatory qHTS to identify inhibitors of SARS-CoV-2 cell entry (AID 1645844); note: potency is the fitted concentration of half-maximal effect; nearly all actives have a fitted effect of over 45% in size
In short: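 HEK293-ACE2 cells were pretreated 1 h with compound, then infected with MLV-based pseudoparticles bearing C-terminally truncated Wuhan-Hu-1 spike for 48 h at 37C; luciferase luminescence normalized to spike PP and bald PP wells.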

[10] = VSVG counterscreen qHTS to identify inhibitors of SARS-CoV-2 cell entry (AID 1645847); note: potency is the fitted concentration of half-maximal effect; nearly all actives have a fitted effect of over 65% in size
In short: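 Expi293F/hACE2 cells, overnight plating; cpd 1 h, 37C/5% CO2; + VSV-G PP (MLV pseudotyping), 48 h; supernatant removed, Bright-Glo luciferase read. Norm: VSV-G PP and bald PP wells.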

Chain of Nucleoprotein (Lymphocytic choriomeningitis virus (strain Armstrong)) (P09992 whole entry, looked up): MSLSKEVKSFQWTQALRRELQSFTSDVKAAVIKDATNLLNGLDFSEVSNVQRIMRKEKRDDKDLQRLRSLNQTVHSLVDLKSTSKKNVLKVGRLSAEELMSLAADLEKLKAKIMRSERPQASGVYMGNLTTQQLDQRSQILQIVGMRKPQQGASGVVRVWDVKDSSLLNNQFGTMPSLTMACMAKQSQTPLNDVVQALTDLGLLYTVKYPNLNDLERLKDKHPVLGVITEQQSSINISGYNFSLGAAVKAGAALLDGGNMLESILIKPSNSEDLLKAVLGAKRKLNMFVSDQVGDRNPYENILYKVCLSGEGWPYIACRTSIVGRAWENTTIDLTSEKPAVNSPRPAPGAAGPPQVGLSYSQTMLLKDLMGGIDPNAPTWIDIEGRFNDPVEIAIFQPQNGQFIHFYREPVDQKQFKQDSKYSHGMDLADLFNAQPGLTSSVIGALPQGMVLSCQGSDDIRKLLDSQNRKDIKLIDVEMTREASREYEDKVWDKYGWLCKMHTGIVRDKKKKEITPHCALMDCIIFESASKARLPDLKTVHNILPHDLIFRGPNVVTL

| Structure (SMILES) | parasite growth, % of DMSO control [1] [%] | growth, % of control [2] [%] | Potency [3] | Potency [4] | Potency [5] | Potency [6] | Potency [7] | Potency [8] | Potency (CRL-7250) | Potency [9] | activity change, negative = inhibition [8] [%] | Potency [10] |
| --- | --- | --- | --- | --- | --- | --- | --- | --- | --- | --- | --- | --- |
| C[C@@H]1C(=O)O[C@H]2CC34[C@H]5C[C@@H](C(C)(C)C)C36[C@H](OC(=O)[C@@H]6O)O[C@@]4(C(=O)O5)[C@]21O (stereo partly drawn) | 77.1 | 102 | inactive | inactive | inactive | inactive | inactive | inactive | inactive |  |  |  |
| CCC(c1ccc(O)cc1)C(CC)c1ccc(O)cc1 (stereo not drawn) |  |  | inactive | inactive | inactive |  | inactive |  | inactive | 27.1 µM (active) | -63.9 | 30.4 µM (active) |
| COc1cc(NC(=O)c2ccc(-c3ccc(Cl)cc3)o2)cc(OC)c1 |  |  | 34.3 µM (active) | 15.3 µM (active) | 21.7 µM (active) |  | inactive |  | inactive |  | -4.11 |  |
